Hits are enriched below; roughly 3% of the tested compounds scored in any of these assays.
DAGLB inhibitor: diacylglycerol lipase beta (human) inhibition | Q8NCG7 | HEK293T DAGLB membrane lysate, EnzChek fluorogenic substrate | inhibition, % at 5.17 µM | hit rate 0.059% among 340,000 | AID 504411; in the data active = inhibition above about 34%
pPAFAH FP inh: inhibitors of human plasma PAF acetylhydrolase (pPAFAH). Q13093. recombinant pPAFAH, FP-rhodamine probe fluorescence polarization. inhibition, % at 3.39 µM. hit rate 1.5% among 330,000. AID 463082;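 active = inhibition above the mean inhibition across the screen plus 3 SD, cut at about 25% in these data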;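 also: inhibitors block binding of the rhodamine activity-based probe so polarization drops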
Target sequence (Q13093 whole entry, looked up): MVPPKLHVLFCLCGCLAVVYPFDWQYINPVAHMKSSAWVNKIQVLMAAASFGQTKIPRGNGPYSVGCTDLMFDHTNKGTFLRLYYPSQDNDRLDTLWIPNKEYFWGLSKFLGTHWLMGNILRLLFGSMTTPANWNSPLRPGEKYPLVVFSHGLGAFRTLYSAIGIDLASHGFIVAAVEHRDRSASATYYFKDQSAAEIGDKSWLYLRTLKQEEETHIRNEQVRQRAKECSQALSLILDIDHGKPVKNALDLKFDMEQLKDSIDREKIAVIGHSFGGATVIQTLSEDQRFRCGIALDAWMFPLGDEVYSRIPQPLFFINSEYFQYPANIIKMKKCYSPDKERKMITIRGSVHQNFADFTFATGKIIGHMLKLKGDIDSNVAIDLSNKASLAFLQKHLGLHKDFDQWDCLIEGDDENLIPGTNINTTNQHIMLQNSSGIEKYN
PAFAH1B2 inh: PAFAH1B2 (human) inhibition | recombinant PAFAH1B2, FP-rhodamine activity probe, fluorescence polarization | P68402 | inhibition, % at 3.39 µM | hit rate 1.2% among 340,000;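 active = inhibition above the mean of all tested compounds plus 3 SD, cut at about 24% in these data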
PAFAH2 inh: PAFAH2 (human) inhibition; recombinant PAFAH2, FP-rhodamine activity probe, fluorescence polarization; inhibition, % at 3.39 µM; hit rate 0.99% among 340,000;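 active = inhibition above the mean over all tested compounds plus 3 SD, cut at about 30% in these data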;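 also: inhibitors block probe labeling of enzyme so polarization drops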
PAFAH1B3 FP inh: PAFAH1B3 (human) inhibition; hit rate 0.28% among 340,000; Q15102; inhibition, % at 3.39 µM; recombinant PAFAH1B3, FP-rhodamine probe, fluorescence polarization;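 active = inhibition above the screen-wide average of all tested compounds plus 3 SD, cut at about 25% in these data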
ATG4B inh: inhibitors of human ATG4B cysteine protease; ATG4B cleavage of LC3-PLA2, NBD-HPC fluorescence, 1 h; inhibition, % at 8.33 µM; hit rate 0.51% among 340,000; AID 504462; in the data active = inhibition above about 40%
Large screens that a line does not name were inactive.

COC(=O)C1=C(c2ccc(F)cc2OCc2ccccc2)C[C@@H]2CC[C@H]1N2C(=O)NCCOc1ccccc1Cl	none
ClCCN(CCCl)c1ccc(C=Cc2ccncn2)cc1	none (no result: DAGLB inhibitor, pPAFAH FP inh, PAFAH1B2 inh, PAFAH2 inh, PAFAH1B3 FP inh)
COc1cccc(NP2(=O)OCC(C)([N+](=O)[O-])CO2)c1 (centres undefined)	none (no result: pPAFAH FP inh)
FC(F)(F)c1cccc(-n2nnnc2C2(N3CCOCC3)CCCCC2)c1	PAFAH1B2 inh 31
CCOP(=O)(CCP(=O)(OCC)OCC)OCC.C[CH2][Sn]([Cl])([Cl])[CH2]C	none (no result: pPAFAH FP inh)
CN(C)c1ccc(/C=C2/C(=O)NC(=O)N(Cc3ccco3)C2=O)cc1	none
C[C@]12CC[C@H](O)C[C@H]1CC[C@@H]1[C@@H]2CC[C@]2(C)C(=O)CC[C@@H]12	none
CN1C(=O)NC(=O)C2(CCCC2)C1=O	none (no result: pPAFAH FP inh)
Cn1c(O)c(/C=C2\N=c3ccccc3=C2CCNC(=S)NC2CC2)c(=O)n(C)c1=O	PAFAH1B2 inh 56
O=C1NC(=O)N(CCc2ccc(F)cc2)C(=O)/C1=C/c1ccco1	pPAFAH FP inh 29
Cc1ccccc1NC(=O)N1Cc2ccccc2-n2nncc2C1	none (no result: pPAFAH FP inh, PAFAH1B2 inh, PAFAH2 inh, PAFAH1B3 FP inh, ATG4B inh)
COc1cccc(C2CCN(CC(=O)Nc3cc(Cl)ccc3OC)CC2O)c1 (centres undefined)	pPAFAH FP inh 33
CCOC(=O)[C@]1(C#N)[C@@H]2C=CC(C(N)=O)=CN2[C@@H](C(N)=O)[C@@H]1c1ccc(F)cc1	ATG4B inh 48
CCOC(=O)c1c(-n2c(C)cc(/C=C3/C(=O)NC(=O)N(CC)C3=O)c2C)sc2c1CCCC2	none
COc1cccc(N2C(=O)NC(=O)/C(=C/c3ccc([N+](=O)[O-])s3)C2=O)c1	pPAFAH FP inh 33, PAFAH1B2 inh 33, PAFAH2 inh 49, PAFAH1B3 FP inh 46
CCOC(=O)[C@@]1(C#N)[C@@H]2C=CC(C(N)=O)=CN2[C@@H](C(N)=O)[C@@H]1c1cccc(Cl)c1	ATG4B inh 94
CCCCn1c(N)c(C(=O)OCCOC)c2nc3ccccc3nc21	none (no result: DAGLB inhibitor, PAFAH1B2 inh, PAFAH2 inh, PAFAH1B3 FP inh)
CCOC(=O)c1c(-n2c(C)cc(C=C3C(=O)NC(=S)NC3=O)c2C)sc2c1CCCC2	pPAFAH FP inh 25
Cn1cccc1/C=C1\C(=O)NC(=O)N(CCC2=CCCCC2)C1=O	none (no result: pPAFAH FP inh)
C[C@]12CCC3C(CC[C@H]4C[C@@H](O)[C@H](O)C[C@]34C)C1CC[C@@H]2O (some centres undefined)	none
COc1ccc(CN2C(=O)NC(=O)/C(=C/c3ccc([N+](=O)[O-])s3)C2=O)cc1	pPAFAH FP inh 31, PAFAH1B2 inh 33, PAFAH2 inh 63, PAFAH1B3 FP inh 46
COc1cccc(N2C(=O)NC(=O)/C(=C/c3ccc4c(c3)Cc3ccccc3-4)C2=O)c1	none
Cc1cc(C)n(-c2ccc(NN=C(C#N)C#N)cc2)n1	pPAFAH FP inh 28
O=c1c2ccccc2nc(-c2cccs2)n1-c1ccccc1	none
CC(C)n1c(O)c(C2c3cc(Cl)ccc3Oc3[nH]c(=O)n(C(C)C)c(=O)c32)c(=O)[nH]c1=O (centres undefined)	PAFAH1B2 inh 39 (no result: pPAFAH FP inh)
CCN(CC)c1ccc(/C=C2/C(=O)NC(=O)N(Cc3ccco3)C2=O)cc1	none
O=C(O)C1C2c3ccccc3C(O)C1(C(=O)O)c1ccccc12 (centres undefined)	none (no result: pPAFAH FP inh)
O=C(c1ccc(CNS(=O)(=O)c2ccc(Br)cc2)cc1)N1CCC2(CC1)OCCO2	none
O=C1NC(=O)N(Cc2ccc(F)cc2)C(=O)/C1=C\c1ccc(N2CCCC2)cc1	pPAFAH FP inh 26
CC1=NNC(=O)C1Br (centres undefined)	none (no result: pPAFAH FP inh)
ClC(Cl)=C(c1ccc(Cl)cc1)c1ccc(Cl)cc1	PAFAH1B2 inh 25
CCn1nc(-c2cccs2)nc2c(=O)n(C)c(=O)nc1-2	PAFAH1B2 inh 47, PAFAH2 inh 56, PAFAH1B3 FP inh 74, ATG4B inh 86 (no result: pPAFAH FP inh)
O=C(COc1ccccc1)Nc1ccc(Cl)cc1C(=O)c1ccccc1	none
CS(=O)(=O)c1ccc(C2=C(CNC(=O)c3nccs3)[C@H]3CC[C@@H](C2)N3CCOc2ccccc2)cc1	none (no result: pPAFAH FP inh, PAFAH1B2 inh, PAFAH2 inh, PAFAH1B3 FP inh, ATG4B inh)
O=C1NC(=O)N(Cc2ccc(F)cc2)C(=O)/C1=C\c1ccc([N+](=O)[O-])s1	pPAFAH FP inh 26, PAFAH1B2 inh 34, PAFAH2 inh 56
CC(CC(C)(C)N1CC1)=NO	none (no result: pPAFAH FP inh)

From PubChem BioAssay
